Consider 40 compounds from PubChem BioAssay.

A number with no mark means an inactive call. Calls of active or inactive are those of the source.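 How the source made its calls: active means at least 20% inhibition of 6-phosphogluconate dehydrogenase activity; inactive means the rest.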 Where a SMILES comes first, the peptide text is derived from it.

For the experiment, the target named is 6-phosphogluconate dehydrogenase, decarboxylating (Homo sapiens) (UniProt P52209). Briefly: inhibition of human phosphogluconate dehydrogenase – biochemical, recombinant enzyme, NADPH absorbance, primary screen (AID 1159550). The conditions noted are these: recombinant 6PGD, NADPH absorbance 341 nm; at 10 µM; active compounds read high.
6-phosphogluconate dehydrogenase, decarboxylating (Homo sapiens), sequence (P52209 whole entry, looked up): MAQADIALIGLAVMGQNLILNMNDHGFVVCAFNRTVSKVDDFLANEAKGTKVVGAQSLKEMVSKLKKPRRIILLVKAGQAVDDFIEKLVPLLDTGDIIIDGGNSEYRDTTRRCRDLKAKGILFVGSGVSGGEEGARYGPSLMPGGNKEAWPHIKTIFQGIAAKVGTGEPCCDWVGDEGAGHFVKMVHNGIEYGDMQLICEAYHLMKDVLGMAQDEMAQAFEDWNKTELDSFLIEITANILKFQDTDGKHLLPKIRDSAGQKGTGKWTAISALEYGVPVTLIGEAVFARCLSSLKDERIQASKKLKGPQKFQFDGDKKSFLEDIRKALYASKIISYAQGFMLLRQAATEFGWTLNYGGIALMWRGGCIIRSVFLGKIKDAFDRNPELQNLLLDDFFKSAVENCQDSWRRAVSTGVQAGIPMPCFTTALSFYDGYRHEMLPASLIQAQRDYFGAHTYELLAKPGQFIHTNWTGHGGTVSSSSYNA
`CC(=O)c1ccc(O)c(CC=C(C)C)c1`: the inhibition was 18.5%.
The figure for `CC(C)(OC(=O)c1ccccc1)[C@@H]1Cc2cc3ccc(=O)oc3cc2O1` is 20% (active); for `NCCCC[C@H](N)C(=O)N[C@@H](Cc1ccccc1)C(=O)N[C@@H](Cc1ccc(O)cc1)C(=O)O` (H-Lys-Phe-Tyr-OH) it is 6.75%; for `O=c1c(O)cc([C@H]2Oc3cc(O)cc(O)c3C[C@H]2O)cc2c([C@H]3Oc4cc(O)cc(O)c4C[C@H]3O)cc(O)c(O)c12` it is 31.2% (active).
Under `C[C@H](C[C@@H](O)[C@@H]1OC1(C)C)[C@@H]1CC[C@]2(C)C3=CC[C@H]4C(C)(C)C(=O)CC[C@]4(C)[C@H]3CC[C@@]12C` stands -0.309%; under `C#CC1(O)CCC2C3CCc4cc(O)ccc4C3CCC21C` (stereo not given), 14.4%; under `CC(=O)Oc1ccc2c(c1)CCC1C2CCC2(C)C(OC(C)=O)CCC12` (stereo not given), 3.64%.
Take `CC(C)=CCC[C@@H](C)[C@H]1CC[C@@]2(C)C3=C(CC[C@]12C)[C@@]1(C)CC[C@H](O)C(C)(C)[C@@H]1CC3`: the inhibition was 14.5%.
Under `CC(CCC(=O)O)C1CCC2C3CCC4CCCCC4(C)C3CCC12C` (stereo not given) stands 14%; under `CC=C(C)C(=O)OC1C(OC(C)=O)[C@]2(CO)C(O)C[C@]3(C)C(=CCC4[C@@]5(C)CCC(OC6OC(C(=O)O)C(OC7OC(CO)C(O)C(O)C7O)C(O)C6OC6OC(CO)C(O)C(O)C6O)[C@](C)(CO)C5CC[C@]43C)C2CC1(C)C` (stereo not given in full), 10.9%.
Under `COc1cc2c(cc1OC)[C@H]1Cc3ccc(OC)c(OC)c3CN1CC2` stands 6.86%; under `COc1ccccc1-c1cc(=O)c2cccc(OC)c2o1`, 4.44%; under `CCC(C)C(N)C1=NC(C(=O)NC(CC(C)C)C(=O)NC(CCC(=O)O)C(=O)NC(C(=O)NC2CCCCNC(=O)C(CC(N)=O)NC(=O)C(CC(=O)O)NC(=O)C(Cc3cnc[nH]3)NC(=O)C(Cc3ccccc3)NC(=O)C(C(C)CC)NC(=O)C(CCCN)NC2=O)C(C)CC)CS1` (stereo not given), -5.55%.
The figure for `CC(=O)O[C@H]1CC[C@]2(C)C(C[C@H](OC(C)=O)[C@]3(C)C4=CC(=O)O[C@H](c5ccoc5)[C@@]4(C)CCC23)C1(C)C` (stereo not given in full) is -15.5%.
On to `CC1(C)CCC2(C(=O)O)C(O)CC3(C)C(=CCC4C5(C)CCC(O)C(C)(C)C5CCC43C)C2C1` (stereo not given), for which the inhibition is -10.1%.
Under `COC(=O)[C@H](O)[C@H]1C(C)(C)C(=O)[C@@H]2C[C@]3(O)[C@@H]4CC(=O)O[C@@H](c5ccoc5)[C@]4(C)CC[C@@H]3[C@@]1(C)C2=O` stands 1.04%; under `C=CCCCCCCCCCCC[C@@H](O)C[C@@H](O)CO`, -7.76%; under `C#CCCCCCCCCCCCC(=O)CC(O)COC(C)=O` (stereo not given), -5.7%.
Under `Cn1nnnc1SCC1=C(C(=O)O)N2C(=O)[C@@H](NC(=O)[C@@H](O)c3ccccc3)[C@H]2SC1` stands 0.99%; under `CC(=O)O[C@@H]1C[C@H]2C(C)(C)C(=O)[C@@H]3O[C@@H]3[C@]2(C)[C@H]2CC[C@@]3(C)[C@H](c4ccoc4)OC(=O)[C@H]4O[C@]43[C@@]21C`, -3.37%; under `CC[C@H]1OC(=O)[C@H](C)[C@@H](O[C@H]2C[C@@](C)(OC)[C@@H](O)[C@H](C)O2)[C@H](C)[C@@H](O[C@@H]2O[C@H](C)C[C@H](N(C)C)[C@H]2O)[C@](C)(O)C[C@@H](C)[C@@H]2NC(COCCOC)O[C@H]([C@H]2C)[C@]1(C)O` (stereo not given in full), 5.47%.
Under `Nc1ncnc2c1ncn2C1CC(O)C(CO)O1` (stereo not given) stands 2.59%.
As to `Cc1ccc(C(C)C)c(O)c1C(=O)O`, the inhibition is 7.11%.
Under `NC(=O)NCC(N)C(=O)O` (stereo not given) stands -2.17%; under `CC(=O)O[C@H]1CC[C@]2(C)C(C[C@@H](OC(C)=O)[C@]3(C)C4=CC(=O)OC(c5ccoc5)[C@@]4(C)CCC23)C1(C)C` (stereo not given in full), 5.97%.
Under `Cc1occc(=O)c1/C=C/O` stands 0.162%; under `NC(=O)c1cc[n+](CC2=C(C(=O)O)N3C(=O)[C@H](NC(=O)C(c4ccccc4)S(=O)(=O)[O-])[C@@H]3SC2)cc1` (stereo not given in full), -12%; under `CC(=O)O[C@H]1CC2C(C)(C)[C@H](OC(C)=O)C=C[C@@]2(C)C2CC[C@@]3(C)C(=CC(=O)O[C@@H]3c3ccoc3)[C@]21C` (stereo not given in full), 0.19%.
Under `Nc1nc2ncc(C(=O)O)nc2c(=O)[nH]1` stands 13.3%; under `O=C(O[C@@H]1Cc2c(O)cc(O)cc2O[C@@H]1c1cc(O)c(=O)c2c(O)c(O)cc([C@H]3Oc4cc(O)cc(O)c4C[C@H]3O)c2c1)c1cc(O)c(O)c(O)c1`, 8.68%; under `CCC(=O)OCC(=O)[C@@]1(OC(=O)CC)[C@@H](C)CC2C3CCC4=CC(=O)C=C[C@]4(C)[C@@]3(F)C(O)C[C@@]21C` (stereo not given in full), -9.91%.
For the compound `CC(=O)O[C@@H]1CC2C(C)(C)CCC(=O)[C@]2(C)C2CC[C@@]3(C)[C@H](c4ccoc4)OC(=O)C4OC43[C@@]21C` (stereo not given in full), the inhibition was -0.737%.
Under `CC(C)(O)[C@@H]1Cc2cc3ccc(=O)oc3cc2O1` stands -0.979%; under `CC(C)c1c(O)ccc2c1CCC1[C@@](C)(C(=O)O)CCC[C@]21C` (stereo not given in full), 17.5%; under `COc1ccc(C2COc3c(ccc(O)c3OC)C2)c(OC)c1O` (stereo not given), -5.05%.
Under `Cc1cc(=O)c2c(O)c3c(cc2o1)OC(C)(C)CC3` stands 3.81%.
The figure for `Nc1ccccn1` is -0.139%; for `COc1cc2c(cc1O)[C@@H](Cc1ccc(O)cc1)[N+](C)(C)CC2` it is 16.9%.
Take `OC[C@@H](O)C(O)[C@H](O)CO`: the inhibition was -0.48%.
`NCCCC(N)CC(=O)NCC1NC(=O)C(CO)NC(=O)C(N)CNC(=O)C(C2CCNC(N)=N2)NC(=O)/C(=C/NC(N)=O)NC1=O` (stereo not given): the inhibition is -0.986%.

By inhibition is commonly meant the change of the read-out against control, counted positive when it falls.
